An excerpt weighted towards active compounds, which were near 4.1% of everything screened.
IDE act: boosts human insulin-degrading enzyme activity in HEK cells | P14735 | FAbeta-B cleavage, fluorescence polarization; 0% vehicle, 100% cell-free pure enzyme wells | activation, % at 5.96 µM | 340,000 compounds, 0.073% hits | AID 493087;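 active = activation above the mean of all tested compounds plus 3 SD, set per screening campaign, cut at about 17% in these data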
IDE cell inh: inhibitors of human insulin-degrading enzyme in cells | AID 434962 | HEK cells, FAbetaB cleavage, fluorescence polarization | 320,000 compounds, 0.41% hits | inhibition, % at 5.59 µM | P14735;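 active = percent inhibition above the average of all tested compounds plus 3 SD, set per screening campaign, cut at about 16% in these data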;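 also: IDE supplied by intact live HEK cells; FP after avidin binding of uncleaved biotin substrate so inhibition keeps polarization high; 0% = DMSO wells and 100% = 60 µM reference IDE inhibitor Ii1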
CaV13 ICDI inh: Primary screen for inhibitors of IQ motif and Ca2+-dependent inactivation inhibitor domain binding in CACNA1D, Förster resonance energy transfer in living cells, …; HEK cells, CFP/YFP FRET ICDI-IQ, plate reader, 10 min; percent FRET-ratio fall versus neutral wells; inhibition, % at 12.3 µM; 340,000 compounds, 0.098% hits;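 active = mean replicate inhibition of at least 30% and at least 1% of replicates passing that level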;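 also: 0% = median of the neutral control wells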
PolyA inhibitor: inhibitors of polyadenylation in S. cerevisiae; S. cerevisiae SKY197-pL101 polyadenylation reporter, beta-gal luminescence; efflux-impaired pdr1/pdr3 knockout yeast; score 100 = 6 SD above DMSO; activity score, % at 12 µM; 300,000 compounds, 0.02% hits;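 active = lowest replicate activity score at least 50, where 100 means six control SD above control mean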;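 also: yeast exposed to compound for 9 h at 30 °C; higher score means more reporter readthrough which indicates perturbed polyadenylation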
ALR H2O2 inh: human ALR oxidase inhibition via reduced H2O2 | purified ALR, DTT oxidation, H2O2 HRP-luminol luminescence | 290,000 compounds, 3.8% hits | inhibition, % (no concentration beside the values) | P55789;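 active = mean replicate inhibition above about 79%, with every replicate also reaching it, limit read from the data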
Target sequence (P55789 whole entry, looked up): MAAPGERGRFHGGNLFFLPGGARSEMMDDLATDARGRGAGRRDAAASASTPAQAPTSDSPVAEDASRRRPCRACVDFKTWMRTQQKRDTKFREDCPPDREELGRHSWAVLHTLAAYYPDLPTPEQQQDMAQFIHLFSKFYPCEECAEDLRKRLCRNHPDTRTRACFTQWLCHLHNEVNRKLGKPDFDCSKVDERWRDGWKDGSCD
M18AAP inhibitor: PfM18AAP enzyme inhibition | recombinant PfM18AAP, H-Glu-NHMec fluorogenic cleavage | inhibition, % at 7.35 µM | 290,000 compounds, 1.2% hits;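 active = inhibition above the campaign mean inhibition over all tested compounds plus 3 SD, cut at about 28% in these data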;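 also: 0% = plate median of test compound wells and 100% = 2 mM ZnCl2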
Active calls of the source: *; . = not tested or not shown.

SMILES	IDE act	IDE cell inh	CaV13 ICDI inh	PolyA inhibitor	ALR H2O2 inh	M18AAP inhibitor
COc1cccc(NC(=O)CSCc2cc(=O)n3ccsc3n2)c1	3	-4	.	4	99*	-7
COc1cccc(OC)c1OCCCNC1CCCC1	3	1	-4	18	8	7
COc1ccc2sc(-c3ccc(N(C)C)cc3)c(C#Cc3cncn3C)c2c1	9	-6	3	.	-24	.
O=C(O)C1CSC(c2ccco2)N1 (stereo unspecified)	0	-4	-4	8	-6	21
O=C(COC(=O)CNS(=O)(=O)c1ccc(Br)cc1Cl)Nc1ccc(N2CCOCC2)cc1	3	1	-5	-13	99*	.
O=C(COc1cccnc1[N+](=O)[O-])Nc1c(Cl)cccc1Cl	5	4	-7	.	-6	.
CC(C)c1nc(=S)n(-c2ccccc2)[nH]1	4	2	-5	4	90*	10
Cc1ccc(Sc2ncnc3onc(C)c23)cc1	6	4	-3	8	99*	-3
CC(=O)Nc1cccc(NC(=O)CCc2ccccc2)c1	6	6	.	-2	-2	-1
CCOC(=O)c1nnn2c1nc(SCC(C)=O)c1ccccc12	.	0	-15	4	88*	-10
NNC(=S)Nc1ccc(S(=O)(=O)N2CCOCC2)cc1	2	4	-4	-9	98*	3
COC(=O)c1[nH]c2ccc(C)cc2c1NC(=O)NC1CCCCC1	-3	0	.	14	-6	-1
CC1(c2ccccc2)NC(=O)N(CC(=O)NCc2cccc(Cl)c2)C1=O (stereo unspecified)	4	-10	-3	-14	-1	-5
COc1ccc(-n2ccnc(SCC(=O)NCc3ccccc3Cl)c2=O)cc1	1	5	-5	-13	99*	6
O=C(Nc1ccc(C(=O)O)cc1)/C(=C\c1ccco1)NC(=O)c1ccc(Br)cc1	.	.	-5	.	.	.
Cc1nn(-c2ccccc2)nc1C(=O)NNC(=O)c1cccc2ccccc12	5	-7	-4	-29	16	4
COc1ccc(NC(=O)COC(=O)Cc2c(F)cccc2Cl)cc1	-1	-1	-4	-20	2	-10
COc1ccc(NC(=S)N(Cc2ccc(Cl)cc2)Cc2ccc(C(=O)O)cc2)cc1Cl	3	-5	-21	10	96*	2
CCN(CC)c1ccc2c(C)cc(=O)oc2c1	7	4	.	.	99*	.
O=C(CNc1ccc2ccccc2c1)NNC1=NCCC1	7	3	-7	6	84*	19
O=C(CSc1ncccc1C(=O)O)c1ccccc1	-6	2	.	16	-1	-2
O=C(NCCc1ccc(O)cc1)c1ccc(Cl)cc1	-4	3	.	10	79*	5
S=c1[nH]nc(-c2ccc(Br)cc2)n1Cc1ccco1	-11	8	-2	-1	88*	2
Cc1cc(C(=O)NNC(=O)CCN2CCN(c3ccccc3)CC2)c2ccccc2n1	2	-4	-5	7	98*	2
CC(=O)NNc1nc(-c2ccc(C)cc2)cs1	-7	6	-4	-11	83*	26
SMILES	IDE act	IDE cell inh	CaV13 ICDI inh	PolyA inhibitor	ALR H2O2 inh	M18AAP inhibitor
CCOC(=O)N1CCN(C(=O)CC(C)S(=O)(=O)c2cc3c(cc2C)NC(=O)CO3)CC1 (stereo unspecified)	3	2	-4	8	-1	-1
Cc1cccc(NC(=O)CSc2nc(NS(=O)(=O)c3ccccc3)cc(=O)[nH]2)c1	-1	-3	0	-13	99*	-4
COc1cccc(C(=O)OCC(=O)Nc2ccc(N3CCOCC3)cc2)c1	5	-1	-6	.	-1	.
N#CC1=C(N)N(c2ncn[nH]2)C2=C(C(=O)CCC2)C1c1ccc(F)cc1 (stereo unspecified)	0	-5	-3	16	1	17
CC(C)(C)c1csc(NC(=O)CSC2=NCCS2)n1	4	-1	-3	38	99*	7
CCCCn1c(SCC(N)=O)nc2ccc(N3CCOCC3)cc2c1=O	-1	3	-6	23	13	2

Compound activity from PubChem BioAssay.
